# Test results as given in PubChem BioAssay AID540267 (National Center for Advancing Translational Sciences (NCATS), 2011).
# The whole screen tested about 340,000 compounds, of which about 530 (0.16%) were called active. Not shown: some 2% with an inconclusive outcome. This excerpt belongs to a sample that is enriched for actives. A number with no mark means an inactive call. Rule as the data show it: active = activity change below about -80%; inconclusive = between about -30% and that limit; inactive = weaker than that.
# Assay: Small Molecules that selectively kill Giardia lamblia: qHTS;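 also: parasites exposed to compound for two days anaerobically before the ATP read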
# Conditions: Giardia lamblia trophozoite viability; at 7.66 µM; active compounds read low
# From the text: Giardia lamblia is a human pathogen afflicting impoverished nations, and the most common cause of outbreaks of diarrhea in the United States. Giardia has been classified by the CDC as a category B bioterrorism organism. The favored anti giardiasis drugs in the US are metronidazole or tinidazole, compounds that have undesirable side effects. Moreover, increasing resistance to drug regimes and recurrence are a concern. It is thus clear that alternative drug treatments are needed.
# In a collaboration between the University of Maryland, College Park and the NIH Chemical Genomics Center, a bioluminescence Giardia viability assay based on the trophozoites' ATP content was developed. This assay is suitable for high throughput screening, and miniaturized the assay for compound screening in 1536-well plates. The goal of the project is to screen the Molecular Libraries Small Molecule Repository (MLSMR) for compounds that selectively kill Giardia trophozoites.
# NIH Chemical Genomics Center [NCGC]
# NIH Molecular Libraries Probe Centers Network [MLPCN]
# Assay Submitter (PI): Osnat Herzberg, University of Maryland, College Park, MD.
# 1. Dispense 2 ul/well media
# 2. Dispense 23 nl/well compounds
# 3. Dispense 4 ul/well Giardia trophozoites at a concentration of 100 cells/well
# 4. Incubate 48 hrs at 37 deg C anaerobically
# 5. Dispense 4 ul/well ATPLite 1-Step Luminescence assay kit
# 6. Incubate 15-30 min at room temperature
# 7. Read luminescence signal on ViewLux plate reader
# % is scaled to controls: 0 for no effect and ±100 for the full control effect.
row,Compound,activity change
1,Cc1cccc(NS(=O)(=O)c2ccc(-c3cnc(C4CC4)o3)cc2)c1,23.1%
2,COC(=O)[C@]1(C)N[C@H](c2ccc(-c3ccc(Cl)c(Cl)c3)cc2)[C@@H]2C(=O)N(C)C(=O)[C@@H]21,-3.14%
3,COc1cc2c(cc1OC)C(/C=C/c1ccco1)=NCC2,-3.82%
4,CC1C/C(=N/NC(=O)c2cccs2)CC(C)(C)C1 (stereo unspecified),4.93%
5,c1ccc(-n2ncc(-c3nn[nH]n3)n2)cc1,-10.6%
6,CCOc1ccc(NC(=O)CN(C)C(=O)Cn2c(=O)cnc3ccccc32)cc1OCC,3.18%
7,Oc1ccc(Cl)cc1C1C=C(c2ccc3c(c2)OCO3)NC(c2ccc(F)c(Br)c2)N1 (stereo unspecified),-24.8%
8,OC[C@@H]1O[C@H](n2cnc3c(SCc4ccccc4)ncnc32)[C@H](O)[C@H]1O,7.24%
9,COc1ccc(C2/C=C\CN(C(=O)c3ccc(C)cc3)C(Cc3ccccc3)C(=O)N2Cc2ccc(F)cc2)cc1 (stereo unspecified),28.8%
10,O=[N+]([O-])/C=C1\CCCCCN1,-16.8%
11,COc1ccccc1Nc1cc(C(=O)NCCCN(C)C2CCCCC2)c2ccccc2n1,-11.5%
12,[O-][n+]1ccc(OCc2ccccc2)cc1,23.2%
13,COc1ccc(CN2CCc3nc(Nc4ccccc4)ncc3C2)c(OC)c1OC,-13.9%
14,CCNC(=O)Nc1ccc(S(=O)(=O)Nc2cnc(C)nc2C)cc1,-28.2%
15,CC(=NNC(=O)c1ccncc1)c1ccc(Cl)c(Cl)c1,-4.59%
16,O=[N+]([O-])c1ccc(S(=O)(=O)N2CCN(c3nc(-c4ccccc4)nc4ccccc34)CC2)cc1,-1.14%
17,CCOCCCNC(=O)C(NC(=O)CNC(=O)c1ccccc1)c1ccc(OC)cc1 (stereo unspecified),-20.4%
18,Cc1nn(CCOc2ccc(Br)cc2)c(C)c1[N+](=O)[O-],-11%
19,COc1cc(SC)ccc1C(=O)Nc1nc(C)cs1,-94.7% (active)
20,Oc1ccc(Br)cc1C1C=C(c2ccc3c(c2)OCO3)NC(c2ccc(Cl)cc2)N1 (stereo unspecified),-6.54%
21,CCCNC(=O)c1onc(CSc2ccc(F)cc2)c1C(=O)NC(C)C,23.4%
22,Cc1nn(C(C)CC(=O)O)c(C)c1C (stereo unspecified),7.78%

row,Compound,activity change
1,Cc1nnc(SC(C(=O)Nc2cc(Cl)cc(Cl)c2)c2ccccc2)[nH]c1=O (stereo unspecified),24.1%
2,O=C(c1ccc(N2CCOCC2)c([N+](=O)[O-])c1)N1CCN(c2ccccc2F)CC1,8.07%
3,CCN(CC)S(=O)(=O)c1ccc(N2CCCC2)c(NC(=O)c2ccc([N+](=O)[O-])o2)c1,-96.4% (active)
4,CC(Nc1nc(N2CCOCC2)nc2ccccc12)c1ccccc1 (stereo unspecified),4.71%
5,COc1ccc(-c2nc3c(c(SCC(=O)Nc4ccc(C(=O)O)cc4)n2)Cc2ccccc2O3)cc1,9.92%
6,CCN(CC)C(=O)COc1coc(CN2CCN(Cc3ccccc3)CC2)cc1=O,-13.6%
7,CCCC1OC23CCCCC2C(C#N)(C#N)C1(C#N)C(=N)O3 (stereo unspecified),1.74%
8,CC(=O)Nc1ccc(S(=O)(=O)N2N=NC3C2C2CC4C3(CN(C(=O)OC(C)(C)C)S4(=O)=O)O2)cc1 (stereo unspecified),-7.9%
9,CN(CC(=O)Nc1ccc(OC(F)(F)F)cc1)C(=O)C1CCC1,29.9%
10,CC(Nc1nc(N2CCCC2)nc2ccccc12)c1ccccc1 (stereo unspecified),3.32%
11,O=C(NCc1ccccn1)[C@]1(C(F)(F)F)C[C@H](CCc2ccccc2)CCCO1,-0.242%
12,CS(=O)(=O)N(Cc1ccc(Cl)cc1)c1ccc(C(=O)NCCSCc2ccco2)cc1,4.68%
13,Cc1ccccc1NCC(=O)N/N=C\c1ccc([N+](=O)[O-])s1,-89.1% (active)
14,O=C(O)C1CCC(CNS(=O)(=O)c2ccc(Br)cc2)CC1 (stereo unspecified),18.6%
15,O=C(NCCc1ccco1)c1ccc(OCc2cn3ccccc3n2)cc1,-6.02%
16,Cc1cc(C)cc(OCC(=O)Nc2cc(NC(=O)COc3cc(C)cc(C)c3)cc(C(=O)O)c2)c1,-12.2%
17,COc1cc(Cl)c(C)cc1NC(=O)CSc1nnc(-c2ccco2)n1CC(C)C,6.88%
18,CCOC(=O)C1CCCN(C(=O)COc2ccc(N(C)S(=O)(=O)c3ccc(C)cc3)cc2)C1 (stereo unspecified),-1.39%
19,CCN(CC)S(=O)(=O)c1ccc(N2CCOCC2)c(NC(=O)c2ccc(=O)n(C)n2)c1,-7.96%
20,C/[N+]([O-])=C\c1ccc([N+](=O)[O-])o1,-92.7% (active)
21,CC(C)(C)c1cc(C(=O)N/N=C/c2ccc([N+](=O)[O-])s2)n[nH]1,-93% (active)
22,NCCCNC(=S)NCCCN(Cc1ccc(Cl)cc1)c1ccc(Br)cn1,-3.06%

row,Compound,activity change
1,COc1ccc(-n2cnc3cc(NCc4ccco4)ccc32)cc1,-16.4%
2,CCOc1ccc(S(=O)(=O)N2CCN=C2Cc2ccccc2)cc1C,-28.6%
3,CC/C(=C(/c1ccccc1)c1ccc(OCC[N+](C)(C)C)cc1)c1ccccc1,8.29%
4,CCOc1ccc(N(C)Cc2cc(=O)oc3ccc(OC)cc23)cc1,0.548%
5,C[C@H](NC(=O)C1CCN(S(=O)(=O)c2ccccc2)CC1)C(=O)NCc1ccccc1,10.6%
6,CCC(=O)c1ccc(OCC(=O)N(CC)CC2COc3ccccc3O2)cc1 (stereo unspecified),5.76%
7,O=C(c1ccco1)N(Cc1cccs1)c1ccc(O)cc1,-7.42%
8,CCN(CC)CCCNC(=O)c1c(O)c2cc(F)cc3c2n(c1=O)C(C)CC3 (stereo unspecified),31%
9,COc1cc2nc(CN(C)Cc3ccc(F)cc3)[nH]c(=O)c2cc1OC,1.83%
10,CC(C)Cc1nnc(NC(=O)CCc2ccccc2)s1,-6.99%
11,Oc1ccc(Cl)cc1C1C=C(c2ccc3c(c2)OCO3)NC(c2c(F)cccc2Cl)N1 (stereo unspecified),-23.4%
12,COc1ccc(C2Nc3ccc(NC(=O)COC(C)=O)cc3C(=O)N2Cc2ccccc2)cc1COc1ccc(NC(C)=O)cc1 (stereo unspecified),26.7%
13,O=c1onc(-c2c(F)cccc2F)n1-c1ccccc1Cl,-18.5%
14,Cc1n[nH]c(C)c1S(=O)(=O)N1CCCC(C(=O)NCC2COc3ccccc3O2)C1 (stereo unspecified),1.3%
15,CC1(C)CCc2cc(S(=O)(=O)N3CCN(c4nc(-c5cccs5)nc5ccccc45)CC3)ccc2O1,-0.147%
16,Cc1ccc(C(=O)N2CCN(C3CCCCC3)CC2)s1,2.7%
17,COc1ccc2c(c1)CC[C@@H]1[C@@H]2CC[C@]2(C)C(=O)CC[C@@H]12,2.55%
18,Cc1ccc(NC(=O)C(C)OC(=O)Cc2c[nH]c3ccccc23)cc1S(=O)(=O)N1CCOCC1 (stereo unspecified),-9.72%
19,Cc1ccc(CNC(=O)C2(C(F)(F)F)C/C(=C\CCO)CCCO2)o1 (stereo unspecified),-14.6%
20,COC(=O)CCc1ccccc1S(=O)(=O)N(CCC(=O)OC)Cc1ccccc1,9.42%
21,CCCCN(C1CCS(=O)(=O)C1)S(=O)(=O)c1ccc(C(C)C)cc1 (stereo unspecified),-8.89%
22,O=C(Nc1cccc(Cl)c1)c1cc(S(=O)(=O)N2CCCCC2)c[nH]1,-28.5%

row,Compound,activity change
1,O=C(ON=C1CCN(S(=O)(=O)c2ccccc2)CC1)c1ccc(Cl)cc1,-18%
2,CCOC(=O)CSc1nnc(CNC(=O)c2ccco2)n1-c1ccc(F)cc1,-0.714%
3,O=[N+]([O-])c1ccc(C=NN=Cc2ccc([N+](=O)[O-])cc2)cc1,12.5%
4,COC(=O)c1ccc(NC(=O)CN(c2ccc(C)cc2)S(=O)(=O)c2c(C)n[nH]c2C)cc1,12.5%
5,O=C(Nc1cccc(O)c1)c1ccc(C(=O)c2ccccc2)o1,-8.06%
6,O=C(c1ccc2c(=O)n(Cc3ccco3)c(=S)[nH]c2c1)N1CCCC1,4.07%
7,CN(C(=O)c1cc2c(=O)n3ccccc3nc2s1)C1CCCCC1,9.98%
8,Cc1cccc(NC(=O)c2ccc([N+](=O)[O-])o2)c1,-85.9% (active)
9,O=C1C2C(c3ccccc3)CC=CC2C(c2ccoc2)N1Cc1ccccc1 (stereo unspecified),-9.66%
10,CCOC(=O)c1cc(OC(=O)c2ccccc2Cl)n(-c2ccccc2)n1,20.6%
11,CC(=O)c1cccc(NC(=O)C2COc3ccccc3O2)c1 (stereo unspecified),3.94%
12,COc1ccc(-c2nc(=N)sn2-c2ccccc2)cc1,5%
13,O=[N+]([O-])c1ccc(C=Nc2ccc(Cl)cc2Cl)s1,12%
14,O=C(CN1C(=O)NC2(CCCCCC2)C1=O)NCc1cccs1,-9.8%
15,N/C(=N\OC(=O)Cc1ccccc1[N+](=O)[O-])c1ccc(Br)cc1,-8.48%
16,COc1ccc(C(=O)Nc2cccc(NC(=O)c3ccc(OC)cc3OC)n2)c(OC)c1,-19%
17,CN(CCC#N)c1ncnc2scc(-c3ccccc3)c12,-2.98%
18,CCc1nn(CC(=O)N2CCN(CC)CC2)c(=O)c2cccn12,-17.4%
19,CN(c1ccc2nc3ccccc3c(=O)n2n1)C1CCCCC1,-82.4% (active)
20,COc1ccc(S(=O)(=O)N2CCN(CC(=O)N3c4ccccc4CC3C)CC2)cc1OC (stereo unspecified),-6.14%
